Hit rate of the full screen: of about 38,000 compounds, about 1,200 (3.2%) showed an effect of 50% or more. The median lay at about -58%. The list comes from a sample in which strong results are over-represented; it also holds similar structures and randomly drawn compounds.
Tested on: Plasmodium falciparum
Assay: Calibr Malaria Delayed Death Assay SOP
Type: functional, organism-based
Set-up: scale not given: in the data most compounds retested in dose-response had high values
Settings: concentration 4.99e-06 (unit not given; other assays of the set use mol/L)

Structure (SMILES) | Percent Effect
Cn1cc(-c2nc(CN3CCN(CCO)CC3)cs2)cn1 | -64.62%
CCNc1ccnc(N2Cc3cnc(CC(C)C)nc3C2)n1 | 74.44%
O=C(CCc1cccnc1)N1CCC2(CCN(CC3CCCC3)C2)C1.O=C(O)C(F)(F)F.O=C(O)C(F)(F)F (stereo unspecified) | 15.87%
c1csc(CN(Cc2ccsc2)CC2CCCO2)n1 (stereo unspecified) | -152.6%
COc1cc(CNCCn2ccnc2)cc2c1OCO2.Cl | -91.54%
Cc1cccc(C)c1OC1CN(C(=O)C2CC(=O)N(C(C)(C)C)C2)C1 (stereo unspecified) | -9.651%
CN(C)[C@H]1CCCCN(Cc2cnc(NCc3ccccc3)nc2)C1 | -25.46%
CN(C)[C@@H]1CCN(C(=O)c2ccccn2)[C@H]1Cc1ccncc1 | -71%
CCN1CCC2(CC1)CC(NCc1cccc(C)n1)c1ccccc1O2.O=C(O)C(F)(F)F.O=C(O)C(F)(F)F.O=C(O)C(F)(F)F (stereo unspecified) | 91.27%
CC(C)CC(Cc1cccc(Br)c1)C(=O)O (stereo unspecified) | -132.5%
COc1ccccc1N1CCC(CNC(=O)CN2CSCC2=O)C1 (stereo unspecified) | -74.71%
Cn1cc(CN2CC[C@H](O)[C@@H]2Cc2ccccc2)cn1.O=C(O)C(F)(F)F | 22.75%
CCC(Nc1cccc(Oc2ccccn2)c1)C(N)=O (stereo unspecified) | -89.12%
CN1[C@H](Cn2cccn2)C[C@@H]2CN(C(=O)Cc3cccs3)CC[C@@H]21 | -36.35%
Cc1ccc(C(=O)N2CCc3nc4c(C)csc4c(=O)n3CC2)cn1 | -115%
O=C(NCCN1CCC(c2cccs2)CC1)c1ccc(F)cc1Cl | -24.2%
Cc1cccc(C(=O)NCC2CCS(=O)(=O)C2)n1 (stereo unspecified) | -33.59%
Cc1ccc(Cl)c(C)c1NC(=O)N1CCCN(Cc2ccccn2)CC1 | -12.1%
O=C(CN(CC(O)c1ccc(F)cc1)C1CC1)Nc1cccnc1 (stereo unspecified) | -24.09%
Cn1cc(C2CCCN2CCc2nc3ccccc3c(=O)[nH]2)cn1 (stereo unspecified) | -41.09%
CCC(CC)CN1CCC2(CCCN(c3ncccn3)C2)C1 (stereo unspecified) | 60.59%
CN(Cc1ccccc1)CC1CC2(CO1)CN(Cc1nccs1)C2 (stereo unspecified) | 3.92%
NC(CC1CCCC1)c1ccc(Oc2ccccc2)cc1 (stereo unspecified) | 80.17%
O=C(NCC1CC1)c1nnc2ccc(Cl)cc2n1 | 9.063%
CCNC(=O)C1CCCN(C(=O)Nc2ccc3c(c2)CCCN3C)C1 (stereo unspecified) | 9.496%
CC(C)c1nccc(CN2CCC(c3nc4ccccc4n3C)CC2)n1 | -101.6%

Structure (SMILES) | Percent Effect
COCCNC(=O)[C@@H]1CN(Cc2sccc2C)C[C@H]2OCC[C@H]21.O=C(O)C(F)(F)F | -28.67%
CN1CCCC(N(C)S(=O)(=O)c2cccc3ncccc23)C1 (stereo unspecified) | 28.23%
CC(C)NC(=O)C1CN(C(=O)CCc2ccccc2)CC12CCOCC2 (stereo unspecified) | -79.45%
Cc1ccc(-c2nc(CN3CCn4c(nnc4C4CC4)C3)co2)c(C)c1 | -40.53%
CCc1ncc2c(n1)CN(CC(=O)Nc1ccncc1)CC2 | -164.3%
O=C(Nc1cccc(OCc2ccc(F)cc2)c1)C1COCCO1 (stereo unspecified) | -50.82%
Cc1n[nH]c(C)c1CNc1nc(-c2ccco2)nc2c1CCNCC2 | 17%
Cc1nc(-n2cnnc2)ccc1-c1cccc2c1CCNC2 | 68.26%
O=C(O)C(F)(F)F.O=C(c1c[nH]cn1)N1CCC(F)(F)C2(CCN(c3ncccn3)C2)C1 (stereo unspecified) | -29.78%
Cc1ccc(CN(Cc2[nH]cnc2C)C2CC(C)(C)NC(C)(C)C2)o1.O=C(O)CC(O)(CC(=O)O)C(=O)O | -80.85%
O=C(CCN1CCCC1c1cccc2c1OCCO2)N1CCOCC1 (stereo unspecified) | -28.31%
Cc1c(Br)cccc1C(=O)NCC1CCNCC1.Cl | -131.1%
CCc1ccc2nc(NCC(O)CO)cc(C)c2c1 (stereo unspecified) | -100%
Cc1noc(C)c1CN1CC[C@H](OCC2CC2)[C@@H](Cc2ccccc2)C1 | 60.12%
CC[C@H]1CN2CC[C@H]1C[C@@H]2CNCc1ccc(OC(F)(F)F)cc1 | 85.66%
O=C(C1CCOCC1)N1C[C@H](OCc2cccnc2)[C@H]2COC[C@H]21 | -121.2%
c1cnn(CCNCc2cnc(N3CCCC3)nc2)c1 | -23.83%
CCOc1ccc(C(=O)N2CCCCC2Cn2nc(C)cc2C)cn1 (stereo unspecified) | -93.63%
COc1ccccc1C1(CNCc2cccc(O)c2)CCOCC1 | 82.33%
CC(C)(C)c1cnc(CN(Cc2cccnc2)CC2CCCO2)o1 (stereo unspecified) | 21.12%
Cc1ccc(OCCC(=O)N2CCCC(n3nc(C)nc3C)C2)cc1 (stereo unspecified) | 0.003662%
COC(=O)CC(c1ccc(O)c(Cl)c1)c1oc(C)cc(=O)c1O (stereo unspecified) | -28.31%
Cn1cc(CN2CCCC(CCc3c(F)cccc3F)C2)cn1 (stereo unspecified) | 78.37%
CC(C)Nc1nc(N2CCCC2)nc2c1CN(c1ncc(F)cn1)CC2 | 23.23%
COc1ncccc1C1CC(=O)Nc2cc(NS(C)(=O)=O)ccc21 (stereo unspecified) | -136.9%

— ChEMBL document CHEMBL3988442, “University of Dundee, Small-Polar-MMV Screening Library” (2021)
